The list shows a part of the results. Entries that show only a call come without a potency. Inconclusive results are not listed. Calls of active or inactive are those of the source. Calls follow the shape of the dose curve; as a rule, active = well fitted inhibition curve with a large enough effect in the main read-out, with a control signal flat (not every such curve was filed as active); inconclusive = small, poorly fitted or top-dose-only effect, or a change in a side signal; inactive = no such curve, though single readings can be large or run the other way.
target: Caspase-7 (Homo sapiens) (UniProt P55210); test: Confirmation Concentration-Response Assay for Allosteric/Competitive Inhibitors of Caspase-7; conditions: recombinant caspase-7, fluorogenic substrate cleavage; series mostly up to 57.5 µM
Source text: NIH Molecular Libraries Screening Centers Network [MLSCN]
NIH Chemical Genomics Center [NCGC]
PI Name: Dr. James Wells,
Dr. Enrique Perez-Paya, Dr.Janice Williams, Dr. Dennis Wolan, a person
The caspases (Cysteine Aspartyl Protease) comprise a related family of 14 dimeric proteases that are critical mediators of apoptosis (programmed cell death) and inflammation. The caspases represent an important class of drug targets for stroke, ischemia, cancer and inflammatory diseases. […] One goal of this project was to identify compounds that act as allosteric inhibitors via stabilizing the procaspase form of the enzyme. Previous work in Well's laboratory has shown that such allosteric inhibitors can be identified and these act by binding at the dimer interface of enzyme (Hardy, Lam et al., 2004).
The biochemical assay was configured using purified caspase 7 at a high enzyme concentration to promote formation of the homodimers and thus facilitate the identification of allosteric inhibitors. […] After initiation of the assay with substrate the plates were rapidly read using an automated robotic system (Kalypsys, Inc.) to maintain consistent timing. […]
Caspase 7 was prepared in buffer (50 mM HEPES pH 7.5, 50 mM KCl, 200 mM NaCl, 10 mM DTT, 0.1% CHAPS) at a concentration of 66.6 nM and 3 uL was dispensed to all wells using black solid Kalypsys 1536-well plates. […] The plates were then exposed using 405 nm excitation/520 nm emission filters for 4 sec and read at 20 sec intervals for 3 min. […]
Concentration-response curves were fitted to the data calculated from slope of the linear regression of fluorescent intensity versus time (the rate). The concentration-effect curves were then classified based on curve quality (r2), response magnitude and degree of measured activity. […] Inconclusive compounds had appreciable concentration-dependent effects on both the measured rate and the interpolated basal fluorescence intensity at the start of the reaction but where the basal fluorescent intensity was marginal (e.g. < 10-fold). […]

Sequence of Caspase-7 (Homo sapiens) (P55210 24-198 limits assumed): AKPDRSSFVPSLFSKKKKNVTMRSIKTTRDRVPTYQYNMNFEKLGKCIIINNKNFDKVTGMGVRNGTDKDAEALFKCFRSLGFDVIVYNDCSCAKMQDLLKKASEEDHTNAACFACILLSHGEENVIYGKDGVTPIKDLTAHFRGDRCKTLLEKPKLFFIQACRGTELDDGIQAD
Sequence of Caspase-7 (Homo sapiens) (P55210 207-303 limits assumed): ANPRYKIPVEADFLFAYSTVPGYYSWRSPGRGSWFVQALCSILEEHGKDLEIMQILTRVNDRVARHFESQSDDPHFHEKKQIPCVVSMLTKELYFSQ

Row | Compound | Potency
1 | N#CC1=C(N)Oc2cc(O)ccc2C1C1CCCCC1 (stereo not drawn) | 25.1 µM (active)
2 | CCN1C(=O)/C(=C2/Sc3ccccc3N2CCCS(=O)(=O)O)SC1=S | inactive
3 | Cc1nc2c(C(=O)NCc3ccc4c(c3)OCO4)c[nH]n2c(=O)c1Cc1ccccc1F | inactive
